The values below come from PubChem BioAssay.

Inconclusive results are not listed. The source made the active and inactive calls.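 The calls were made as follows, unless noted: active = inhibition above the screen-wide mean plus 3 SD, about 51%; inactive = the rest.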

Assay [1] is described as follows: yeast TOR pathway RPL19A-GFP modulators, primary screen, cell-based, S. cerevisiae, multiplex flow cytometry (AID 1862; in the data active = percent of DMSO control GFP below about 86%;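 also: lower values mimic rapamycin by blocking the RPL19A rise seen in DMSO cells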). Particulars: S. cerevisiae RPL19A-GFP strain, flow cytometry fluorescence, 3 h; at 10 µM; stronger effect = lower value. For orientation: Flow cytometry measures light scatter and fluorescence of single cells or particles in a stream.
A short description of assay [2]: modulators of MEP2-GFP levels in yeast, primary screen, S. cerevisiae, multiplex flow cytometry (AID 1867;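 active = GFP response, as percent of the DMSO control, above the screen-wide mean plus 3 SD, about 139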;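 also: median GFP channel fluorescence of barcode-gated MEP2-GFP cells measured by flow cytometry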). Particulars: S. cerevisiae MEP2-GFP strain, 3 h, at 10 µM, stronger effect = higher value, 100% means same as DMSO wells.
The nature of assay [3]: modulators of CIT2-GFP expression in yeast, primary screen, S. cerevisiae, GFP fusion, multiplex flow cytometry (AID 1870;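 active = percent response above a set limit, the screen-wide mean plus 3 SD, cut at about 130% in these data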;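 also: barcoded CIT2-GFP strain pooled with four other GFP strains with rapamycin as positive control; median GFP fluorescence per well over plate mean of DMSO wells so 100% = DMSO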). As to conditions: 3 h, at 10 µM, stronger effect = higher value.
A short description of assay [4]: modulators of LAP4-GFP expression in yeast, primary screen, S. cerevisiae, multiplex flow cytometry (AID 1873;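 active = GFP signal, as percent of the solvent control, above the screen mean plus 3 SD, about 149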). As to conditions: 3 h, at 10 µM, stronger effect = higher value.
Assay [5] is described as follows: modulators of AGP1-GFP expression in yeast TOR pathway, primary screen, cell-based, multiplex flow cytometry, S. cerevisiae (AID 1887;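 active = GFP signal above the screen-wide mean plus 3 SD, that is over about 124.5% of the solvent control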;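 also: AGP1-GFP fusion strain of S. cerevisiae within a five-strain barcoded multiplex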). As to conditions: 3 h, at 10 µM, stronger effect = higher value.
Assay [6] is described as follows: inhibitors of CD8+ T cell-vesicle binding, pilot screen, LFA-1/ICAM-1 modulator project, MLPCN validation set, flow cytometry (AID 2523;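 active = response below a set limit, under 55% cells CD8-positive and vesicle-bound, and CD8 cells' 90th-percentile brightness under 279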;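 as to vesicle binding response: mean PE anti-B7-1 fluorescence of CD8+ cells relative to row control; 100% = QL9-loaded vesicles with DMSO vehicle in the same plate row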). Particulars: 2C mouse CD8+ T cells, at 7 µM, stronger effect = lower value; double positive events: measured here: CD8+/vesicle+ event percentage.
For assay [7], the target named is Integrin beta-1 (Homo sapiens) + Integrin alpha-4 (Homo sapiens) (UniProt P13612+P05556). As to the kind of experiment: inhibition of HUTS-21 binding to VLA-4, pilot screen, VLA-4 allosteric modulator project, U937 cells, HUTS-21 mAb, flow cytometry, validation set (AID 2674;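 active = inhibition above 50%, about 3 SD of the validation set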;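 also: antibody binding induced by the VLA-4 ligand LDV present at three times its Kd; 0% = LDV ligand with antibody and no compound and 100% = antibody without LDV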). As to conditions: HUTS-21 LIBS mAb binding, at 6.7 µM, stronger effect = higher value, binding induced by LDV ligand.

Assay [8] in a line: superoxide lowering in aged yeast cells, pilot screen, validation compound set (AID 2706;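 active = superoxide response below 65% of plate, a cut near 3 SD across the whole screen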;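 also: yeast exposed to compound for one week at 30 degrees C before staining; 100% = mean of all compound wells on the same plate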). As to conditions: S. cerevisiae aging, superoxide DHE fluorescence; at 10 µM; stronger effect = lower value.
The target in assay [9] is Beta-adrenergic receptor kinase 1 (Homo sapiens) (UniProt P25098). The assay is described as follows: GRK2 binders displacing RNA aptamer, biochemical, validation, human GRK2, bead flow cytometry (AID 488806;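 active = aptamer binding inhibition above 30%, about 3 SD of noise from non-fluorescent compounds; inactive = inhibition at or below 30%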). As to conditions: bead-bound GRK2, FAM-aptamer displacement, at 10 µM, stronger effect = higher value.
Assay [10] addresses Beta-2 adrenergic receptor (Homo sapiens) (UniProt P07550). The assay is described as follows: beta2AR agonists driving receptor internalization, pilot screen, cell-based, FAP fluorogen, flow cytometry, validation set (AID 504459;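 active = percent response above 42, roughly 3 SD of non-fluorescent test compounds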;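 also: agonist-driven loss of surface beta2AR via internalization measured by FAP dye flow cytometry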). As to conditions: Am2.2-beta2AR cells, FAP surface receptor flow cytometry; at 10 µM; stronger effect = higher value.
The target of assay [11] is AP-2 complex subunit beta (Homo sapiens) (UniProt P63010). As to the kind of experiment: inhibitors of arrestin peptide binding to AP2, pilot screen, biochemical, validation set, GST-AP2 beads, flow cytometry (AID 504541;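 active = inhibition above 54%, about 3 SD of non-fluorescent compounds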;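 also: AP2 carries R879A mutation and is captured from E. coli lysate; bead-bound FITC arrestin peptide fluorescence measuring arrestin peptide binding to AP2; 0% = DMSO wells and 100% = excess unlabeled arrestin peptide control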). As to conditions: FITC arrestin peptide, at 10 µM, stronger effect = higher value, AP2 beta2 appendage fragment, R879A mutant.
A short description of assay [12]: yeast V-ATPase proton transport modulators, S. cerevisiae, pHLuorin, HTS validation (AID 504600; in the data active = response above about 15%;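 also: plate controls were DMSO for no effect and reference compound for full effect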). As to conditions: S. cerevisiae pHLuorin cytosolic pH, at 10 µM, stronger effect = higher value.
Assay [13] concerns anti-desmoglein-3 scFv antibody binding to human DSG3. As to the kind of experiment: inhibitors of anti-DSG3 scFv binding to DSG3, pilot screen, biochemical, validation compound set, bead-based, flow cytometry (AID 588368;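 active = binding below the plate cutoff, the plate median minus 3 SD, with a reading above zero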;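 also: signal is the median channel fluorescence of bead-bound GFP antibody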). Particulars: Protein G beads, DSG3-Fc, scFv-GFP binding, at 10 µM, stronger effect = lower value.
A short description of assay [14]: inhibitors of fungal efflux pumps CDR1, CDR2, MDR1, pilot screen, validation compound set, multiplex, phenotypic (AID 588506;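 active = efflux inhibition above 0.42, the validation set average plus 4 SD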;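 also: Nile Red retained in cells so higher fluorescence means more efflux inhibition; 0 = negative control wells and 1 = enniatin B 25 µM full block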). Particulars: S. cerevisiae pump-expressing triplex, Nile Red efflux flow cytometry; at 10 µM; stronger effect = higher value; the pumps come from Candida albicans.
Assay [15] concerns the target ATP-binding cassette sub-family B member 6 (Homo sapiens) (UniProt Q9NP58). As to the kind of experiment: ABCB6 transporter inhibitors, pilot screen, K562-ABCB6 cells, flow cytometry, validation set (AID 588550).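 Also: 0% = DMSO wells and 100% = benzethonium chloride 70 µM positive control.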 As to conditions: K562-ABCB6 porphyrin accumulation, 1 h, at 10 µM, stronger effect = higher value.
The nature of assay [16]: promoters of myeloid differentiation in arrested cells, primary screen, cell-based, GFP/MAC1 double positive, flow cytometry, validation set (AID 588685;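 active = differentiation response of at least 50%, scaled between solvent and reference control, from cells with both markers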;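 also: compound exposure lasts four days before antibody staining and flow analysis; 0% = DMSO wells and 100% = 5 µM fulvestrant positive control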). Particulars: ER-HoxA9 marrow cells, stronger effect = higher value, normalized: vehicle 0, fulvestrant 100.

Chain of ATP-binding cassette sub-family B member 6 (Homo sapiens) (Q9NP58 whole entry, looked up): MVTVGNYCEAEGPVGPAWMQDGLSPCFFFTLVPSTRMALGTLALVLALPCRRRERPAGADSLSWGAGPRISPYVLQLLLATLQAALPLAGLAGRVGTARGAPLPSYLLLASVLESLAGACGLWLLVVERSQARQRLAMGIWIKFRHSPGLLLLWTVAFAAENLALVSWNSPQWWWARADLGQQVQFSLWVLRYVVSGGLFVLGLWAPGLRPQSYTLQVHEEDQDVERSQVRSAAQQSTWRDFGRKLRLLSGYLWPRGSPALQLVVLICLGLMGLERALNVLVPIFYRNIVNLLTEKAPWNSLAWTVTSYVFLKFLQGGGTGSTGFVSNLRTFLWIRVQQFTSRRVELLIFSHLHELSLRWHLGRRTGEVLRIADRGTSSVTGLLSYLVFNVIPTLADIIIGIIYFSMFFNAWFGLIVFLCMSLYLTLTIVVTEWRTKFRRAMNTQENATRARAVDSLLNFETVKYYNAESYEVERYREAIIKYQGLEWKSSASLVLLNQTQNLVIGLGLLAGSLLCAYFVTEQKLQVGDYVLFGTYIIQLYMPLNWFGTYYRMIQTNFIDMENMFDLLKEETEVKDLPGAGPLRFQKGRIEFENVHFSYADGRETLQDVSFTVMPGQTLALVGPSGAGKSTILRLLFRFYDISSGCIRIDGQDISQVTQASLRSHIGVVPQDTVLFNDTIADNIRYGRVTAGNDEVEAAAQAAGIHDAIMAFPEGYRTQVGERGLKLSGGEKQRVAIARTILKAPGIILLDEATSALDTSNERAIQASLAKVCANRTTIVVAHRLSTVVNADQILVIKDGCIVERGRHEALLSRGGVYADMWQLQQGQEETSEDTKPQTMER
Chain of Integrin beta-1 (Homo sapiens) + Integrin alpha-4 (Homo sapiens) (P05556 whole entry, looked up): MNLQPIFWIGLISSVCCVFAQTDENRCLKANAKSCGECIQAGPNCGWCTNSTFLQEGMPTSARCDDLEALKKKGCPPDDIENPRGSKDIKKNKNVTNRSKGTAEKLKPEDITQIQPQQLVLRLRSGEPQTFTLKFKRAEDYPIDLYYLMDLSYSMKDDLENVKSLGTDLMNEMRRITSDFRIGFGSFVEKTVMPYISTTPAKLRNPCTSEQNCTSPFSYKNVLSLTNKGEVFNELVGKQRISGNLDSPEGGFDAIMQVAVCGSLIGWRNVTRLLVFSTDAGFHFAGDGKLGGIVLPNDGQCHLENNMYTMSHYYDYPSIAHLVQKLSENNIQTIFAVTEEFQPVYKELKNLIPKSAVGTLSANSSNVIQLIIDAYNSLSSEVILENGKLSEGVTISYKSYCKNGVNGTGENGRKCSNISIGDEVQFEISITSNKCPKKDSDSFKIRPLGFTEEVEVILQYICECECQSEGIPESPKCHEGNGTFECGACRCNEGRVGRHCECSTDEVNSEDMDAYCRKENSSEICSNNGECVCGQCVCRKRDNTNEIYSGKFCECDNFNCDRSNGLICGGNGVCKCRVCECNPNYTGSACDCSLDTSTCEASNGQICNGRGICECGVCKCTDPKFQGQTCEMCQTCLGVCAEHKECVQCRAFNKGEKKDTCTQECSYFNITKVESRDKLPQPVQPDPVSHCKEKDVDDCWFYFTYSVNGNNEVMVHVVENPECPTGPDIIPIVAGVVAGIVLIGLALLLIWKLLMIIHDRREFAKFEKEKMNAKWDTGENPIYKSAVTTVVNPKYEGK
Chain of Integrin beta-1 (Homo sapiens) + Integrin alpha-4 (Homo sapiens) (P13612 whole entry, looked up): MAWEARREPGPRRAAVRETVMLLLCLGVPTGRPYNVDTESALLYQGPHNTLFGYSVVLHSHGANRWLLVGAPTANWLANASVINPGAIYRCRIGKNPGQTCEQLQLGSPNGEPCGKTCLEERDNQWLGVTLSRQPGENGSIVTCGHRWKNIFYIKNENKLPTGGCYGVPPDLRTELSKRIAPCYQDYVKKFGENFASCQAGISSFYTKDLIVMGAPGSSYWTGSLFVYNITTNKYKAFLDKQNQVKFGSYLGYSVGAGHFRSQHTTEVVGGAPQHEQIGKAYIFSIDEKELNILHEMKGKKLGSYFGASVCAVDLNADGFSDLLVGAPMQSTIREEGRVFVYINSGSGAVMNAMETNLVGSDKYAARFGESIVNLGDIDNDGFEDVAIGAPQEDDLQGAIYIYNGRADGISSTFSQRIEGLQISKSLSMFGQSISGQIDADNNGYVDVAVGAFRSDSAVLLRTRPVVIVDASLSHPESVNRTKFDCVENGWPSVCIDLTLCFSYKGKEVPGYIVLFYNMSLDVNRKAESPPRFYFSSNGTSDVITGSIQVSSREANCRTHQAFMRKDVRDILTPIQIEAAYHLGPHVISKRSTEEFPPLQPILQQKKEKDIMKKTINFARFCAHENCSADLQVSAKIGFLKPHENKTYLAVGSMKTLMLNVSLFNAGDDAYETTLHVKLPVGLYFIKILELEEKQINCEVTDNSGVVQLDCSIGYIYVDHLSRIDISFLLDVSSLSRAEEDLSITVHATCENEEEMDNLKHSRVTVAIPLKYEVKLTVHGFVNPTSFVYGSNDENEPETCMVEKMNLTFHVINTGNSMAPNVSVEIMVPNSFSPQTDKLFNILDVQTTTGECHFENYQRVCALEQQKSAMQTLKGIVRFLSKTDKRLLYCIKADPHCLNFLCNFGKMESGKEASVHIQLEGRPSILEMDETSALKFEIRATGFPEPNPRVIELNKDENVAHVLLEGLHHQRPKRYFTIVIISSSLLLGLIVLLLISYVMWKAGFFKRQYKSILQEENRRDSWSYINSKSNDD
Chain of Beta-2 adrenergic receptor (Homo sapiens) (P07550 whole entry, looked up): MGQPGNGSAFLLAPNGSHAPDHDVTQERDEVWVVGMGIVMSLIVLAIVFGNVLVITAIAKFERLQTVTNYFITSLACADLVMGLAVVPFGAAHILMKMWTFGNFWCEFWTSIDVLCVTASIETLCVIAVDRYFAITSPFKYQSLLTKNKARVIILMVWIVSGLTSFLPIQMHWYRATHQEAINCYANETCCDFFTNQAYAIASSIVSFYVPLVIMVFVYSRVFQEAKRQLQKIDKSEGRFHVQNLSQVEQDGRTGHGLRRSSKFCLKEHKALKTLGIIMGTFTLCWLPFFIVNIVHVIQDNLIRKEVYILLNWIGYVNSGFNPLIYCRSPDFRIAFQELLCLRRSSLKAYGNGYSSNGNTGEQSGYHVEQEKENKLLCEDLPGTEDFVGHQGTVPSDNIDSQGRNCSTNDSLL
Chain of AP-2 complex subunit beta (Homo sapiens) (P63010 whole entry, looked up, the tested form may be a part, one chain of several): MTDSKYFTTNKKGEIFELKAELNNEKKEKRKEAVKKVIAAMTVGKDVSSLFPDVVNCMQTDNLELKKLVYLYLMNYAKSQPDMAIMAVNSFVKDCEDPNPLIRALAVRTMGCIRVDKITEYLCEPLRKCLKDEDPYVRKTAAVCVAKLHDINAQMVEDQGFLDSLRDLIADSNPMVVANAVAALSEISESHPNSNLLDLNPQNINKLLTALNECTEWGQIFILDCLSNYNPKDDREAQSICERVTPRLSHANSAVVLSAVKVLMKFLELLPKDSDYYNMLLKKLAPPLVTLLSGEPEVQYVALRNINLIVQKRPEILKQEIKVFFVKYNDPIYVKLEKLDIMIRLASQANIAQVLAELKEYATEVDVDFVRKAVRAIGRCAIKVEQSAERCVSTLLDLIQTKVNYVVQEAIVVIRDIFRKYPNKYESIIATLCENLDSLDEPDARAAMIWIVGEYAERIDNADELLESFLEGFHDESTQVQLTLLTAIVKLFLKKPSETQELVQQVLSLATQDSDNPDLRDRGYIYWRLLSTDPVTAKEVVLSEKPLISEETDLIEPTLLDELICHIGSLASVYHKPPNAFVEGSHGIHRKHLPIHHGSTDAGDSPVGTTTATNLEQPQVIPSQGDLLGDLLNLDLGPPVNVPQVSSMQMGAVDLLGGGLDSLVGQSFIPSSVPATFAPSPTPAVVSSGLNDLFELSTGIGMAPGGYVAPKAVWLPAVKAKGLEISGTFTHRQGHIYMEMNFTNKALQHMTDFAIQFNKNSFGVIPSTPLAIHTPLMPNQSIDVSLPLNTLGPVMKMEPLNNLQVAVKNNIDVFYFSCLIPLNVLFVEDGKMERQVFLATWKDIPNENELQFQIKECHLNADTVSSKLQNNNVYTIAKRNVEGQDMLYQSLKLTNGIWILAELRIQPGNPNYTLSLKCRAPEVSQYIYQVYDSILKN
Chain of Beta-adrenergic receptor kinase 1 (Homo sapiens) (P25098 whole entry, looked up): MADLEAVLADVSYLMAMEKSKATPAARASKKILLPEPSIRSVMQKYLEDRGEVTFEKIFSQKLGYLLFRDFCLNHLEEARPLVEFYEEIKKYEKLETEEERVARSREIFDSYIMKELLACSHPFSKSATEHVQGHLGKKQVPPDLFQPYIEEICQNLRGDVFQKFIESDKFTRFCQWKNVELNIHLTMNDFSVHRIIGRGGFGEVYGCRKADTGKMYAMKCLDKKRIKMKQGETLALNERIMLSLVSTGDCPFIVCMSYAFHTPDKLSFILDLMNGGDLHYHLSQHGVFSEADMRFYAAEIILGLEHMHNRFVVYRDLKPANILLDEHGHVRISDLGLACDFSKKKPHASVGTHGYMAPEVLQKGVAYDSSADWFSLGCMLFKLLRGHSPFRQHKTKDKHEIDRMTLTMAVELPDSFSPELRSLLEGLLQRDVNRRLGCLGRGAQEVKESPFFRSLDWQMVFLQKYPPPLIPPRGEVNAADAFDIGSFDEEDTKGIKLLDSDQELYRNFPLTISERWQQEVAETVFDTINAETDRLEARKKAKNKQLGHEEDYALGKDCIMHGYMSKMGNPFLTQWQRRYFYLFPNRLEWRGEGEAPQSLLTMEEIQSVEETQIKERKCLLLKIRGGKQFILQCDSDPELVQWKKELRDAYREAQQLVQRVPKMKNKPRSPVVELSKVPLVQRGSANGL

Regarding `COc1ccc(CNC(=O)C2CCCN2C)cc1OC` (stereo not given), in assay [1], the percent of DMSO control GFP was 98.8% (inactive). The GFP response vs DMSO in [2] was 99.7% (inactive); in assay [4] it was 92.6% (inactive). The percent response of DMSO control in assay [3] was 101% (inactive). The GFP response, % of DMSO in assay [5] is 96.7% (inactive). In assay [6], this compound returned a double positive events of 62%. In assay [6], the vesicle binding response is 141% (inactive). Also, the inhibition (in general, the drop in the measured response relative to a control, in per cent) in assay [7] is 1.59% (inactive); in [11], -3.62% (inactive); in [15] it was -5% (inactive). In addition, the superoxide response (% of plate) in [8] is 87.7% (inactive). Moreover, the aptamer binding inhibition in [9] is -2% (inactive). Also, the response in assay [10] was 7.42% (inactive); in [12] it was -0.65% (inactive). Besides, in assay [13], the binding (% of control) is 104% (inactive). Besides, the efflux inhibition (fraction of control) in assay [14] is -0.29 (inactive). Also, the differentiation response in assay [16] was -7.5% (inactive).
On to `C=CC1=C(C(=O)O)N2C(=O)C(NC(=O)Cc3ccccc3)C2SC1` (stereo not given), for which the percent of DMSO control GFP in [1] was 101% (inactive). In addition, the GFP response vs DMSO is 103% (inactive) in [2] and 82.8% (inactive) in assay [4]. The percent response of DMSO control in assay [3] was 105% (inactive). In assay [5], the GFP response, % of DMSO was 100% (inactive). The double positive events in assay [6] amounted to 62%. The vesicle binding response in assay [6] was 134% (inactive). Further, the inhibition in assay [7] was 13.2% (inactive); in [11], 15.3% (inactive); in assay [15], 7% (inactive). Moreover, the superoxide response (% of plate) in assay [8] is 96.1% (inactive). The aptamer binding inhibition in assay [9] is 86% (active). The response is 0.41% (inactive) in assay [10] and 1.11% (inactive) in assay [12]. For the same compound, the binding (% of control) in [13] is 101% (inactive). Also, in [14], the efflux inhibition (fraction of control) was 0.01 (inactive). The differentiation response in [16] was -31.2% (inactive).
Consider `COc1ccc2cc(C(=O)Nc3ccc(S(N)(=O)=O)cc3)sc(=O)c2c1OC`, for which the percent of DMSO control GFP in assay [1] is 93.7% (inactive). The GFP response vs DMSO in assay [2] was 110% (inactive); in assay [4] it was 79.8% (inactive). Also, the percent response of DMSO control in assay [3] was 114% (inactive). Besides, in [5], the GFP response, % of DMSO is 98.9% (inactive). For the same compound, in [6], the double positive events turned out to be 57.9%. The vesicle binding response in assay [6] is 258% (inactive). The figures for the inhibition in [7], in assay [11] and in [15] were 3.55% (inactive), -1.93% (inactive) and 7% (inactive), respectively. In addition, the superoxide response (% of plate) in assay [8] was 101% (inactive). In addition, the aptamer binding inhibition in assay [9] is -4% (inactive). The response in assay [10] is 19.2% (inactive); in assay [12], 0.97% (inactive). For the same compound, the binding (% of control) in [13] was 97.8% (inactive). Moreover, in assay [14], the efflux inhibition (fraction of control) is 0.19 (inactive). Also, the differentiation response in [16] was -9.01% (inactive).
With `O=C1C(O)CC2c3ccccc3CC3(CCCC3)N12` (stereo not given), the percent of DMSO control GFP in [1] is 100% (inactive). The GFP response vs DMSO in assay [2] is 104% (inactive); in [4], 114% (inactive). Also, the percent response of DMSO control in assay [3] is 105% (inactive). In addition, the GFP response, % of DMSO in [5] was 100% (inactive). The compound further displayed a double positive events in [6] of 61.4%. The vesicle binding response in assay [6] is 247% (inactive). Also, the inhibition in assay [7] is -0.43% (inactive); in [11] it was -6.78% (inactive); in assay [15], -110% (inactive). For the same compound, the superoxide response (% of plate) in [8] is 106% (inactive). In assay [9], the aptamer binding inhibition was 1% (inactive). Also, the values for the response in assay [10] and in [12] were 48% (active) and 0.88% (inactive), respectively. The binding (% of control) in [13] was 99.9% (inactive). The efflux inhibition (fraction of control) in [14] was 0.08 (inactive). Further, the differentiation response in [16] was -18.4% (inactive).
On to `O=C(NCCNc1ccc(Cl)cc1[N+](=O)[O-])c1cccnc1`, for which, in [1], the percent of DMSO control GFP was 100% (inactive). Besides, the results for the GFP response vs DMSO in assay [2] and in [4] were 102% (inactive) and 106% (inactive), respectively. The percent response of DMSO control in assay [3] is 102% (inactive). For the same compound, the GFP response, % of DMSO in assay [5] is 98.9% (inactive). Besides, in [6], the double positive events was 57.5%. In addition, the vesicle binding response in assay [6] is 13.3% (inactive). Also, the inhibition in [7] is 5.41% (inactive); in assay [11], 20% (inactive); in assay [15] it was 4% (inactive). Besides, in [8], the superoxide response (% of plate) was 102% (inactive). In addition, the aptamer binding inhibition in assay [9] is -6% (inactive). The figures for the response in assay [10] and in assay [12] were -6.88% (inactive) and 0.22% (inactive), respectively. Besides, the binding (% of control) in assay [13] is 100% (inactive). In addition, in [14], the efflux inhibition (fraction of control) was -0.22 (inactive). The differentiation response in assay [16] is 8.02% (inactive).
